About 4,300 (8.3%) of roughly 52,000 compounds were called active. Rule as the data show it: active = survival mostly below about 52% (no sharp cut-off); inactive = mostly above about 56%. For the sample, actives were picked, then their nearest neighbours and some compounds at random.

For this assay, the system named is DeltatarO mutant. The assay is described as follows: growth inhibition of S. aureus wild type versus tarO mutant, primary screen, teichoic acid synthesis inhibitors, RN4220, OD600 (AID 463173). The settings on record: OD600, 18 h, stronger effect = lower value, screened at 18.75 µg/mL (by protocol).
Consider `Cc1ccccc1CNC(=O)C(=O)NCC(c1ccc2c(c1)OCO2)N1CCOCC1` (stereo not drawn), for which the survival is 87% (inactive).

For `CCc1ccc(CN2CCC(C(=O)N(C)CCc3ccc(OC)c(OC)c3)CC2)cc1`, the survival was 81% (inactive).

On to `O=C(Nc1ccc(N2CCOCC2)cc1)c1ncn[nH]1`, for which the survival is 86% (inactive).

Take `Cc1ccc(-n2c(SCC(=O)Nc3cccc(C)c3)nc3c(oc4ccccc43)c2=O)cc1`: the survival is 99% (inactive).

Take `COc1cc(C(CC(=O)Nc2ncccc2C)N2Cc3ccccc3C2=O)cc(OC)c1OC` (stereo not drawn): the survival was 79% (inactive).

Turning to `Cc1ccccc1CS(=O)(=O)Cc1ccc(C(=O)NCc2ccc(F)cc2)o1`, the survival is 47% (active).

Take `COc1ccc(-n2c3c(cc(-c4nc(-c5ccc(C)cc5)cs4)c2=O)C(=O)CC(C)(C)C3)cc1`: the survival was 54% (inactive).

For `CCOC(=O)c1[nH]c2c(c1Cc1ccccc1)C(=O)CC(c1ccc(Cl)cc1)C2` (stereo not drawn), the survival is 92% (inactive).

For the molecule `O=C(Nc1ccc2oc(-c3cccnc3)nc2c1)c1ccc(-c2ccc(OC(F)(F)F)cc2)o1`, the survival is 79% (inactive).

As to `Cc1cccc2sc(N(Cc3cccnc3)C(=O)CCS(=O)(=O)c3ccccc3)nc12`, the survival is 89% (inactive).

For `CCN(C(=O)C1CCN(S(=O)(=O)c2ccc3c(c2)CCCN3C(C)=O)CC1)c1cccc(C)c1`, the survival is 88% (inactive).

As to `COc1cc(OC)cc(N2C(=O)CSC23C(=O)Nc2ccccc23)c1` (stereo not drawn), the survival was 99% (inactive).

Take `CCC(=O)N1CCc2cc(Br)cc(S(=O)(=O)CCC(=O)N(C)c3cccc(C)c3)c21`: the survival was 62% (inactive).

Turning to `COCC(=O)NCc1ccc2c(c1)OCO2`, the survival is 104% (inactive).

As for `COc1cccc(Cn2c(=O)n(-c3ccc(Br)cc3F)c(=O)c3sc4ccccc4c32)c1`, the survival is 96% (inactive).

In the case of `O=C(Nc1ccccc1)c1ccc(F)cc1`, the survival is 76% (inactive).

With `Cc1ccc(-n2ncc3c(N(CCO)Cc4ccccc4)ncnc32)cc1`, the survival was 8% (active).

With `COc1ccc(C(=O)NCC(c2cccnc2)N2CCc3ccccc32)cc1OC` (stereo not drawn), the survival is 57% (inactive).

Turning to `Cc1ccccc1Cn1nnc2c(=O)[nH]c(C3CCN(C(=O)c4ccc(F)cc4)CC3)nc21`, the survival is 52% (active).

As for `COc1cccc(-c2cc(C(=O)NCc3ccccc3)no2)c1`, the survival is 45% (active).

With `Cc1ccc(-c2noc(CN(C(=O)COc3cc(C)cc(C)c3C)C(C)C)n2)cc1`, the survival was -3% (active).

Regarding `CNS(=O)(=O)c1ccc(NC(=O)c2cnn3c(C(F)F)cc(-c4ccccc4)nc23)cc1`, the survival is 66% (inactive).

For the molecule `Cc1ccc2oc(-c3ccc(C)c(NC(=O)c4ccc(C(C)(C)C)cc4)c3)nc2c1`, the survival was 136% (inactive).

`Cc1ccc(-c2cc(C(=O)N(Cc3ccc(C(C)(C)C)cc3)Cc3ccco3)no2)cc1`: the survival is 113% (inactive).

As for `Cc1ccccc1NC(=O)c1oc2c(c1C)-c1nn(Cc3cccc(Cl)c3)cc1CC2`, the survival was 35% (active).

With `Cc1ccc(CCNC(=O)CCCn2c(=O)c3cccn3c3ccc(F)cc32)cc1`, the survival was 33% (active).

On to `Cc1ccc2c(CC(=O)Nc3ccc(S(=O)(=O)N4CCCCC4C)cc3)coc2c1C` (stereo not drawn), for which the survival was 53% (inactive).

As to `CCc1nn(CC(=O)N2CCN(c3cccc(OC)c3)CC2)c(=O)c2cc3occc3n12`, the survival was 91% (inactive).

With `COc1ccc(-c2nnc3n2N(C(C)=O)C(c2ccc(Cl)c(Cl)c2)=C(C(C)=O)S3)cc1`, the survival is 20% (active).

Take `Cc1cccc(OCC(=O)Nc2ccc3oc(-c4ccccc4F)nc3c2)c1`: the survival is 57% (inactive).

For `O=C(NCc1ccccc1)C(=O)NCC(c1cccnc1)N1CCN(c2ccccc2)CC1` (stereo not drawn), the survival is 45% (active).

`COc1cc2c(cc1OC)C(c1ccc(Cl)cc1)N(c1ccc(C)c(F)c1)C(=O)C2` (stereo not drawn): the survival is 42% (active).

For the molecule `Cc1ccc(CNC(=O)c2cnc(N3CCCCC3)c3ccccc23)cc1`, the survival is 80% (inactive).

As to `COc1ccc(CNS(=O)(=O)c2cnc(N)nc2)c(OC)c1`, the survival was 83% (inactive).

As for `O=C(CSc1nc2ccccc2n1Cc1ccccc1F)NCc1ccccc1`, the survival was 97% (inactive).

For the molecule `N#Cc1c[nH]n2c(NC3CCCC3)c(-c3cccc(Br)c3)nc12`, the survival was 45% (inactive).

With `COC(=O)c1cc2oc(C)cc2n1CC(=O)Nc1ccc(OC)c(OC)c1`, the survival was 131% (inactive).

For `Cc1cccc(NC(=O)c2cnn(-c3ccccc3)c2-n2cccc2)c1C`, the survival is 77% (inactive).

With `Cc1ccc(Cl)cc1NCc1nnc2n1CCCCC2`, the survival is 101% (inactive).

With `CCN1CCN(Cc2nc3cc(NC(=O)c4cc(OC)c(OC)c(OC)c4)ccc3n2CC)CC1`, the survival is 84% (inactive).

In the case of `Cc1cccc(OC(=O)c2cc(-c3ccc4c(c3)OCCO4)on2)c1`, the survival was -2% (active).

For `Cc1cccc(N(C)C(=O)C(Cc2ccccc2)NS(=O)(=O)c2cccc3nsnc23)c1` (stereo not drawn), the survival is 74% (inactive).

Regarding `O=C(c1cccc(F)c1)N1CCN(C(=O)c2cccc3ccccc23)CC1`, the survival was 92% (inactive).

Regarding `COc1ccc(-n2nc(C(=O)N3CCN(c4cccc(C)c4)C(C)C3)c3c4ccccc4n(C)c3c2=O)cc1` (stereo not drawn), the survival is 76% (inactive).

On to `O=S(=O)(Nc1ccc(F)cc1F)c1ccc(-n2cccn2)cc1`, for which the survival is 70% (inactive).

`Cc1ccc2[nH]c(=O)cc(C(=O)O)c2c1`: the survival was 99% (inactive).

Take `COc1ccc(-n2c(SCc3nc(-c4ccc(Cl)cc4)no3)nnc2-c2ccncc2)cc1`: the survival is 49% (active).

With `CCc1ccccc1NC(=O)CSc1nnc(COc2ccccc2Cl)o1`, the survival was 66% (inactive).

For the molecule `O=C(Cn1c(=O)c2cccn2c2ccc(F)cc21)N1CCN(c2ccccc2F)CC1`, the survival is 56% (inactive).

For the molecule `CCOC(=O)c1c(NC(=O)COc2cccc(C)c2C)sc2c1CCCCC2`, the survival was 64% (inactive).

Turning to `CCCN(CCC)CC(O)Cn1cc(/C=C/C(=O)c2ccc(C)cc2)c2ccccc21` (stereo not drawn), the survival was -2% (active).

`COc1cccc(-n2cc(C(=O)OCc3ccc(Cl)cc3)c3ccccc3c2=O)c1`: the survival is 85% (inactive).

Turning to `COc1ccc(NC(=O)CCc2nnc3n(C)c(=O)c4sccc4n23)cc1Cl`, the survival is 78% (inactive).

As to `Cc1ccc2oc(C(=O)Nc3ccc(S(=O)(=O)Nc4onc(C)c4C)cc3)cc(=O)c2c1`, the survival is 71% (inactive).

`Cc1cccc(C)c1OCc1nc2c3cnn(-c4cccc(F)c4)c3ncn2n1`: the survival was 78% (inactive).

`COc1ccccc1NC(=O)c1ccc2[nH]c(C)cc(=O)c2c1`: the survival is 77% (inactive).

Consider `CC1CCc2c(sc(NC(=O)c3ccccc3)c2C(=O)Nc2ccccc2)C1` (stereo not drawn), for which the survival is 42% (active).

In the case of `Cc1nn2c(=O)cc(CN(C)c3ccccc3)nc2s1`, the survival is 135% (inactive).

The record behind these values is PubChem BioAssay AID463173 (ICCB-Longwood Screening Facility, Harvard Medical School, 2010).
